These results are taken from PubChem BioAssay (NCI).

Some test systems named below: T-47D breast; BT-549 breast; MDA-MB-435 melanoma; SW-620 colon; MCF7 breast; HCT-116 colon; HCC-2998 colon; KM12 colon.
Common to all, as to test: NCI-60 one-dose screen, 48 h (100 = growth as untreated, 0 = no growth, -100 = all killed)
Conditions in all cases: 10 µM unless noted

Each structure is given as a SMILES string. This is part of a sample that, as a whole, favours compounds with a hit. Of some 83,000 tested, about 20% had one in any assay.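 Plates (96-well) were seeded with cells, treated with compound at one concentration, and incubated for 48 hours before percent growth was determined.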 Values without a mark were called inactive. The source made the active and inactive calls. The calls were made as follows: active = growth percent below 10; inactive = the rest.

Take `COc1ccc(N2CCN(C(=O)c3sc4nc(C)c(Br)c(C)c4c3N)CC2)cc1`: the growth was 79% in the experiment on T-47D breast; 88.2% in the experiment on BT-549 breast; 98.7% in the experiment with MDA-MB-435 melanoma; 104% in the experiment with SW-620 colon; 81% with MCF7 breast; 99% in the experiment with HCT-116 colon. In addition, the growth in the experiment on HCC-2998 colon is 97.1%; in the experiment on KM12 colon, 94%.
Consider `O=C(Nc1cc(Cl)ccc1O)c1cccc(Nc2ccnc(C(F)(F)F)c2)c1`, for which the growth in the experiment on T-47D breast was 10.8%; in the experiment with BT-549 breast it was 34.9%; in the experiment on MDA-MB-435 melanoma it was 31.2%; in the experiment with SW-620 colon it was 62.9%; in the experiment on MCF7 breast it was 26%; in the experiment with HCT-116 colon, 26.1%. The results for the growth in the experiment on HCC-2998 colon and in the experiment with KM12 colon were 25.5% and 36.5%, respectively.
`Cc1c(CC(=S)N2CCOCC2)nnn1-c1cccc(C(F)(F)F)c1`: the growth is 103% in the experiment with T-47D breast; 112% in the experiment on BT-549 breast; 103% in the experiment with MDA-MB-435 melanoma; 99.9% with SW-620 colon; 104% with MCF7 breast; 102% in the experiment with HCT-116 colon. The growth in the experiment with HCC-2998 colon is 119%; in the experiment with KM12 colon, 105%.
Consider `O=C(Cc1ccccc1)Nc1cccc(N=Cc2ccccc2O)c1`, for which the growth in the experiment with T-47D breast is 91.8%; in the experiment on BT-549 breast, 115%; in the experiment on MDA-MB-435 melanoma it was 97.8%; with SW-620 colon, 109%; with MCF7 breast, 94.4%; in the experiment on HCT-116 colon it was 108%. The growth in the experiment on HCC-2998 colon is 106%; in the experiment on KM12 colon it was 98.1%.
In the case of `Clc1ccc(-c2cc(-c3ccccc3)nc(NCCNc3ccnc4cc(Cl)ccc34)n2)cc1`, the growth with T-47D breast was 11.8%; in the experiment with BT-549 breast, 88.3%; in the experiment on MDA-MB-435 melanoma, -56.9% (active); with SW-620 colon, -63% (active); in the experiment with MCF7 breast, -76.8% (active); with HCT-116 colon, -79.4% (active). For the same compound, the values for the growth in the experiment with HCC-2998 colon and in the experiment with KM12 colon were -88.9% (active) and -5.53% (active), respectively.
Regarding `Cc1ccc(Cl)cc1NC(=O)c1sc2nc3c(cc2c1N)C(=O)CCC3`, the growth in the experiment on T-47D breast was 82.9%; in the experiment with BT-549 breast it was 93.5%; in the experiment on MDA-MB-435 melanoma, -3.04% (active); with SW-620 colon, 36.5%; in the experiment on MCF7 breast it was 35.6%; with HCT-116 colon it was 68%. In addition, the growth was 74.9% with HCC-2998 colon and 37% in the experiment on KM12 colon.
For `C=CCN1C(=O)c2cccc3c(N4CCOCC4)ccc(c23)C1=O`, the growth in the experiment with T-47D breast is -2.1% (active); in the experiment on BT-549 breast, -47.8% (active); with MDA-MB-435 melanoma, 0.357% (active); in the experiment with SW-620 colon, 7.24% (active); with MCF7 breast, -0.408% (active); in the experiment on HCT-116 colon it was -25.4% (active). Besides, the growth in the experiment on HCC-2998 colon was -34% (active); in the experiment with KM12 colon, -56.4% (active).
Turning to `CC(C)=CCNc1ncnc2c1ncn2C1OC(CO)C(O)C1O` (stereo not given), the growth in the experiment on T-47D breast is -57% [1 mM] (active); in the experiment with BT-549 breast, -51.7% [1 mM] (active); with MDA-MB-435 melanoma it was 23.9% [1 mM]; in the experiment with SW-620 colon, -2.16% [1 mM] (active); in the experiment on MCF7 breast, -60.7% [1 mM] (active); in the experiment with HCT-116 colon, -13.7% [1 mM] (active). The growth with HCC-2998 colon is -62.5% [1 mM] (active); in the experiment on KM12 colon it was 10.6% [1 mM].
For `CCN(CC)CCCN1C(=O)c2c(c(C)c3c(oc4ccc(OC)cc43)c2C)C1=O`, the growth with T-47D breast is 105%; in the experiment on BT-549 breast it was 119%; in the experiment with MDA-MB-435 melanoma, 109%; in the experiment on SW-620 colon, 97.9%; in the experiment on MCF7 breast, 98.3%; in the experiment on HCT-116 colon it was 93.3%. Also, the growth with HCC-2998 colon is 105%; with KM12 colon it was 104%.
Consider `COc1ccc(-c2nc3c(N)c(CO)cnc3s2)cc1`, for which the growth in the experiment with T-47D breast is 89.2%; with BT-549 breast, 104%; with MDA-MB-435 melanoma it was 92.9%; in the experiment on SW-620 colon, 94.1%; in the experiment on MCF7 breast, 91%; with HCT-116 colon it was 101%. In addition, the growth with HCC-2998 colon was 85.8%; in the experiment with KM12 colon, 88.4%.
Turning to `NC(=O)c1c(NC(=O)c2cccc(C(F)(F)F)c2)sc2c1CCC(=O)C2`, the growth in the experiment on T-47D breast was -3.77% (active); with BT-549 breast, -28.2% (active); in the experiment with MDA-MB-435 melanoma, -12.2% (active); with SW-620 colon, -12.4% (active); in the experiment with MCF7 breast, 5.02% (active); with HCT-116 colon, -28.2% (active). Moreover, the growth with HCC-2998 colon was 16.1%; with KM12 colon, 0.496% (active).
Take `CCOC(=O)c1c(C)nc2ccccc2c1/C=C/c1cccs1`: the growth in the experiment with T-47D breast is 17.4%; in the experiment with BT-549 breast, 77.4%; with MDA-MB-435 melanoma, 88.7%; in the experiment on SW-620 colon, 91.9%; with MCF7 breast it was 39.5%; in the experiment with HCT-116 colon it was 61.3%. The growth is 79.4% with HCC-2998 colon and 77.8% in the experiment with KM12 colon.
On to `COc1ccc(C2=CN3CC=CC3CC2=O)cc1` (stereo not given), for which the growth is 75.3% in the experiment with T-47D breast; 105% in the experiment with BT-549 breast; 96.9% in the experiment on MDA-MB-435 melanoma; 105% with SW-620 colon; 93.4% in the experiment with MCF7 breast; 90.3% with HCT-116 colon. Moreover, the growth in the experiment with HCC-2998 colon was 91%; in the experiment with KM12 colon, 101%.
On to `O=C1/C=C/[C@@H](O)[C@@H]2C[C@@H](O)C[C@H]2/C=C/CCC[C@H](CCO)O1`, for which the growth is -17.8% (active) with T-47D breast; 8.06% (active) with BT-549 breast; 9.98% (active) with MDA-MB-435 melanoma; -46% (active) in the experiment on SW-620 colon; -17.1% (active) in the experiment on MCF7 breast; -62.5% (active) with HCT-116 colon. The growth is 1.71% (active) with HCC-2998 colon and -54.3% (active) in the experiment on KM12 colon.
Take `CC1(C)[C@@H](O[C@@H]2OC[C@@H](O[C@@H]3O[C@H](CO)[C@@H](O)[C@H](O)[C@H]3O[C@@H]3OC[C@@H](O)[C@H](O)[C@H]3O)[C@H](O)[C@H]2O[C@@H]2O[C@H](CO)[C@@H](O)[C@H](O)[C@H]2O)CC[C@]2(C)[C@H]3CC[C@]45OC[C@@]6(CC[C@](C)(C=O)C[C@H]64)[C@H](O)C[C@@]5(C)[C@]3(C)CC[C@@H]12`: the growth is -55.7% (active) in the experiment on T-47D breast; -94% (active) with BT-549 breast; -83.8% (active) with MDA-MB-435 melanoma; -58.4% (active) in the experiment with SW-620 colon; -59.6% (active) in the experiment on MCF7 breast; -75.9% (active) in the experiment on HCT-116 colon. The figures for the growth with HCC-2998 colon and in the experiment with KM12 colon were -82.1% (active) and -62% (active), respectively.
